From PubChem BioAssay AID2289 (National Center for Advancing Translational Sciences (NCATS), 2010)
Several values for one entry are separate records, joined by “and”; a condition that tells them apart may be missing. Identical values can stand only once. Hit rate of the full screen: of about 340,000 compounds, about 3,300 (0.97%) were called active. Inconclusive results (about 9%) are left out. Calls follow the shape of the dose curve; as a rule, active = well fitted inhibition curve with a large enough effect; inconclusive = small, poorly fitted or top-dose-only effect, or effect the other way; inactive = flat fitted curve, though single readings scatter. The list shows a part of the results.

assay: qHTS Assay for Modulators of miRNAs and/or Inhibitors of miR-21; details: HeLa miR-21-FLuc reporter, luciferase luminescence, 48 h; actives lower the signal; also: nearly all actives have a fitted effect of over 55% in size
Outline: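 HeLa miR-21-FLuc reporter line, endogenous miR-21; 2000 cells/well in DMEM/10% FBS; compound titration up to ~40uM final, 48 h, 37 degree Celsius; luciferase detection reagent, 15 min lysis, CCD luminescence.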
Potency is read from the fitted curve at half-maximal effect.

Potency, active:
COc1ccc(/C=N/N=C(\N)c2nonc2N)cc1OC 7.36 µM
COc1cccc(/C=N/N=C(\N)c2nonc2N)c1O 3.69 µM
COc1ccccc1/C=N\N=C(\N)c1ccccn1 2.07 µM
N/C(=N\N=C\c1ccc(O)c(O)c1)c1nonc1N 8.26 µM
N/C(=N\N=C\c1ccc(Br)o1)c1nonc1N 3.29 µM
COc1ccccc1OCc1cc(-c2ccccc2)no1 3.69 µM
Cc1cccc(OCc2cc(-c3ccccc3)no2)c1C 7.36 µM
Cc1ccc(-c2cc(N)n(-c3ccc(C)cc3)n2)cc1 11.7 µM and 1.85 µM
Cc1ccc(-c2cc(N)n(-c3ccc(F)cc3)n2)cc1 4.14 µM
O=C(O)c1cc(-c2ccc(C(F)(F)F)cc2)nc2n[nH]c(-c3ccccc3)c12 0.585 µM
COc1ccc(-c2csc(-c3cccs3)n2)c(OC)c1 1.04 µM
COc1ccc(-c2nc(-c3ccc(O)cc3O)cs2)cc1OC 5.85 µM
COc1ccc(-c2ccc3ccccc3n2)cc1OC 2.07 µM
COc1ccc(-c2csc(-c3cccs3)n2)cc1OC 6.56 µM
COc1ccc(Nc2nc(-c3cccs3)cs2)c(OC)c1 1.04 µM
Cc1ccc(/C=C2\OC(=O)c3ccccc32)cc1 3.69 µM
Clc1ccccc1N/N=C/c1ccc2c(c1)OCO2 2.93 µM
O=C(O)c1cc(N/N=C/c2ccc(N3CCOCC3)cc2)ccc1Cl 2.07 µM
O=C(O)c1cc(N/N=C/c2ccc3c(c2)OCCO3)ccc1Cl 0.293 µM
CSc1nsc(N/N=C/c2ccc3c(c2)OCO3)c1C#N 0.826 µM
CN(C)c1ccc(C(=O)/C=C/c2ccccc2)cc1 5.21 µM
CN(C)c1ccc(/C=C/C(=O)c2ccccc2O)cc1 4.14 µM
O=C1C(C=Nc2ccc(F)cc2)=C(O)c2ccccc21 2.07 µM
COC(=O)c1ccc(C(=O)N=c2sccn2C)cc1 4.14 µM
Cn1ccsc1=NC(=O)c1ccc(S(=O)(=O)C(F)F)cc1 7.36 µM
Cc1cccc(C(=O)N=c2sccn2C)c1[N+](=O)[O-] 4.65 µM
Cn1ccsc1=NC(=O)c1cccc(OC(F)F)c1 2.33 µM
Cn1ccsc1=NC(=O)c1ccc(OC(F)(F)F)cc1 4.65 µM
CCCCOc1ccc(C(=O)N=c2sccn2C)cc1OC 4.65 µM
CCCCc1ccc(-c2ccc(Br)cc2)nc1 3.69 µM
CCCCCc1ccc(-c2ccc(C(=O)Oc3ccc(C(=O)OC)cc3)cc2)nc1 0.656 µM
CCCCCc1ccc(-c2ccc(Br)cc2)nc1 3.69 µM
CCCOc1ccc(-c2nnc(N)s2)cc1 5.21 µM
CCCCCc1ccc(-c2nnc(N)s2)cc1 16.5 µM
CCCCOc1ccc(-c2nnc(N)s2)cc1 14.7 µM
COc1cc(-c2cc(=O)c3c(O)cc(O)cc3o2)ccc1O 4.14 µM
COc1cc(-c2cc(=O)c3ccccc3o2)ccc1O 8.26 µM
CCS(=O)(=O)n1nc(-c2ccc(Cl)cc2)nc1SCc1ccccc1 8.26 µM
CC(=O)c1cc(C#N)c(SCc2ccccc2)nc1C 13.1 µM
CC(=O)c1cnc2nc(SCc3ccccc3)nn2c1C 5.21 µM
CC(=O)c1cc(C#N)c(SCc2ccccn2)nc1C 7.36 µM
COCCCNCCCCOc1ccc(OCc2ccccc2)cc1 18.5 µM
C=CCNCCCCOc1ccc(OCc2ccccc2)cc1 7.36 µM
CC(O)CNCCCCOc1ccc(OCc2ccccc2)cc1 (configuration not stated) 9.27 µM
CC(C)(C)C1(C)OC(=O)C(=Cc2ccc(OCC(=O)Nc3ccccc3)cc2)C(=O)O1 (configuration not stated) 11.7 µM
Cc1ccc(C(=O)NCc2ccc3c(c2)CCO3)cc1C 10.4 µM
COC(=O)c1ccc(N=NN2CCCCCC2)cc1 5.85 µM
COC(=O)c1ccc(N=NN2CCCCC2)cc1 7.36 µM
COC(=O)c1ccc(N=NN2CCOCC2)cc1 7.36 µM
O=C(O)c1cccc(N=NN2CCCCCC2)c1 0.165 µM
Cc1cc(C(F)(F)F)c(C#N)c(SCC(=O)Nc2nc3cc(Br)ccc3s2)n1 3.69 µM
CCc1ccc(NC2Nc3cc(C)nn3S2)cc1 (configuration not stated) 1.65 µM
Cc1ccc(NC2Nc3cc(C)nn3S2)c(C)c1 (configuration not stated) 6.56 µM
Cc1csc(SCc2nnc(-c3ccc(Cl)cc3)o2)n1 4.65 µM
O=C(CSc1nc2ccccc2s1)N/N=C/c1ccccc1C(=O)O 16.5 µM
Cc1c(C=O)c2cc(OCc3ccccc3)ccc2n1C 4.14 µM
COc1ccc(-c2nc3n(c2C)Cc2ccccc2-3)cc1 6.56 µM
Cc1ccc(N=Nc2c(O)[nH]c3ccc(F)cc23)cc1 1.31 µM
Oc1[nH]c2ccccc2c1N=Nc1ccc(F)cc1 5.85 µM
CCOC(=O)c1c(C)[nH]c(C(=O)CSc2ccc(Cl)cc2)c1C 7.36 µM
CCOC(=O)c1c(C)[nH]c(C(=O)CSc2nccc(C)n2)c1C 4.65 µM
CCOC(=O)c1c(C)[nH]c(C(=O)COC(=O)C2CC2C)c1C (configuration not stated) 2.61 µM
CCOC(=O)c1c(C)[nH]c(C(=O)COC(=O)CNC(=O)c2ccccc2Cl)c1C 13.1 µM
CCOC(=O)c1c(C)[nH]c(C(=O)COC(=O)CCSc2ccccc2)c1C 13.1 µM
O=C(NC(=S)Nc1nc2ccccc2s1)c1ccco1 1.17 µM
CCOC(=O)c1ccc2ncc(-c3ccccc3)nc2c1 1.85 µM
COc1cc(/C(C)=N/NC(=O)CSc2nncn2C)ccc1OCc1ccccc1Cl 10.4 µM
Cc1nnc(SCc2cccc3ccccc23)s1 14.7 µM
Cc1nn(-c2ccccc2)c(Cl)c1/C=N/NC(=O)c1ccnn1C 5.21 µM
CN1CCc2c(sc3c2C(=O)NC(c2ccc(OC(=O)c4ccccc4)cc2)N3)C1 (configuration not stated) 9.27 µM
Cc1cc(N/N=C/c2ccncc2)nc2ccccc12 5.85 µM
CN(C)C(=O)c1ccc(-c2cc(C(F)(F)F)nn2C)s1 6.56 µM
CCOC(=O)C1(Cc2cccc(OC)c2)CCCN(C(=O)CCN2CCCO2)C1 (configuration not stated) 5.85 µM
Cc1nnc(SCc2ccccc2)c2cc3sccc3n12 14.7 µM
CC(=O)Nc1cc(C(=O)OCC(=O)c2ccc(C)cc2)ccc1C 10.4 µM
Cc1ccc(NC(=O)c2c(Cl)nc3ccccn23)cc1 2.93 µM
Clc1ccc(-n2ncc3c(NCc4ccccn4)ncnc32)cc1 5.85 µM
Cc1ccc(-c2nc3ccccc3nc2NN)cc1 1.17 µM
CCCCNc1nc(N)nc(-c2cc(Cl)ccc2O)n1 0.927 µM
CCC(=O)Nc1ccc2nc(C3CC3)n(Cc3ccc(C(C)(C)C)cc3)c(=O)c2c1 0.185 µM
CN(C)/C=C/C(=O)c1cnc(-c2cccc(Cl)c2)s1 18.5 µM
O=C(NNC(=S)Nc1ccc(Br)cc1Cl)c1ccco1 3.29 µM
Cn1cc([N+](=O)[O-])c(C(=O)Nc2ccc3nc(-c4ccccc4)[nH]c3c2)n1 14.7 µM
Nc1c(C(=O)N2CCCC2)sc2nc(-c3ccccc3)ccc12 3.69 µM
CCOC(=O)c1snc(C(=O)NC2CCCCC2)c1N 7.36 µM
CCOC(=O)c1c(C)oc2c1c(C(c1ccncc1)N1CCOCC1)c(O)c1ccccc12 (configuration not stated) 16.5 µM
Cc1[nH]c2ccccc2c1C(=O)CSC(=S)N1CCCCC1 3.29 µM
CCC(=O)Nc1ccc2c(c1)ncn2-c1ccccc1 7.36 µM
Cc1ccc(SCC(=O)N2CCc3ccccc32)cc1 14.7 µM
O=C(O)c1cc(N/N=C/c2cccc3ccccc23)ccc1Cl 3.29 µM
Cc1cc(CC(C)C)n(-c2nc3ccccc3c(=O)n2OCC(=O)N(C)C)n1 18.5 µM
O=C(/C=C/Nc1ccc(F)c(F)c1)c1ccc(Br)cc1 1.85 µM
C/C(CC(=O)NCc1ccccc1Cl)=N/NC(=O)c1ccccn1 8.26 µM
Fc1ccccc1Nc1nc2c(s1)CCc1ccccc1-2 0.464 µM
O=C(Nc1nc2ccccc2s1)Nc1ccc(F)cc1F 0.736 µM
CN(C(=O)c1ccco1)c1nc(-c2ccccc2)cs1 1.85 µM
CCn1c(=NC(=O)c2ccc3c(c2)OCCO3)sc2c(C)ccc(OC)c21 1.31 µM
Cc1ccc2nc(CNC(=O)c3ccccc3)[nH]c2c1 6.56 µM
C/C(=N\Nc1ccccc1C(=O)O)c1ccncc1 8.26 µM
CN(C)c1ccc(N=Nc2cccc3ccoc23)cc1 0.826 µM
c1ccc2c(SCc3cn4ccccc4n3)nncc2c1 14.7 µM
Cn1c(SCc2c(F)cccc2Cl)nnc1-c1cnccn1 4.14 µM
COCc1cc(C)nc2sc(C(=O)Nc3ccccc3F)c(N)c12 18.5 µM
O=C(NC(=O)c1ccc(Cl)cc1)OC1CCCCC1 16.5 µM
CSc1ccc(/C=N/Nc2cccc(C(=O)O)c2)cc1 0.147 µM
C=CCNc1nc(Nc2ccccc2F)nc(OCC)n1 5.85 µM
CC1(C)CC(=O)c2c(O)cc(OCc3ccc(Br)cc3)cc2O1 3.29 µM
